# Only a selection was taken, and hits are over-represented in it overall.
# ST2 inh = inhibitors of human ST2 (IL1RL1) binding to IL-33, primary screen, biochemical, AlphaLISA; inhibition, % for hits at 17 µM; AlphaLISA ST2-Fc/biotin-IL-33 interaction, 1 h; hit rate 2.3% among 78,000; AID 1259354, 2018; Interleukin-1 receptor-like 1 (Homo sapiens), Q01638; in the data active means inhibition above about 30%
# Target sequence (Q01638 whole entry, looked up): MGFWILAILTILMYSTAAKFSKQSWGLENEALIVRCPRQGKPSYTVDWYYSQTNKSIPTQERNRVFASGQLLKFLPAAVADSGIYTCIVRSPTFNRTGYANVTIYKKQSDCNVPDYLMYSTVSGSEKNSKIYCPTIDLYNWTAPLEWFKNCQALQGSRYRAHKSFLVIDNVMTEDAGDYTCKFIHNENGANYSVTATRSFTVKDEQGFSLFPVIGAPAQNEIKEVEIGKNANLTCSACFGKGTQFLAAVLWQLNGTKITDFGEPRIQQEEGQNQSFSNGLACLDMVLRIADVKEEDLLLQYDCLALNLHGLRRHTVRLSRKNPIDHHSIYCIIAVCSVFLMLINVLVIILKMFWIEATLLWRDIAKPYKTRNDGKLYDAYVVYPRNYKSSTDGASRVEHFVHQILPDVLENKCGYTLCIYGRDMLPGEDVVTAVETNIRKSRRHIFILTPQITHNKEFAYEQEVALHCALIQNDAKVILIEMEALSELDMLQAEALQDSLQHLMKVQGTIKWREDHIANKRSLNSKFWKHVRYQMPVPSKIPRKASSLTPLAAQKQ
# * marks the source's active call; other numbers are inactive results; i = inactive.
SMILES,ST2 inh
COC(=O)C1C(=O)C2=C(CC1C)NC(C)=C(C(=O)OC(C)C)C2c1ccc(F)cc1 (configuration not stated),i
CC(=O)c1ccc(C(=O)Nc2ccc(N3CCOCC3)cc2)cc1,i
Nc1nnc(C(NC(=O)CCc2c[nH]c3ccccc23)c2ccccc2)s1 (configuration not stated),i
CCOC(=O)c1c(NC(=O)c2ccc(S(=O)(=O)N3CCCC3)cc2)sc2c1CCN(C)C2,i
O=C(NCCCN1CCCC1)c1cccn1-c1nnc(N2CCCCC2)s1,i
COCCCNC(=O)CN1C(=O)/C(=C\c2ccc(C(F)(F)F)cc2)Sc2ccccc21,i
CN(Cc1cccs1)C(=O)c1cc(CN2CCC(O)CC2)on1,i
O=C(CCCn1c(=O)[nH]c2ccsc2c1=O)NCCc1ccc(Cl)cc1,i
O=C(Cc1cccs1)Nc1ccccc1NC(=O)Cc1cccs1,i
Cc1nnc(C)c2c(C)n(C(C)c3ccccc3)c(C)c12 (configuration not stated),47%*
CC(C)Oc1ccc(C(O)=C2C(=O)C(=O)N(c3nccs3)C2c2ccc([N+](=O)[O-])cc2)cc1 (configuration not stated),35%*
COc1ccccc1NS(=O)(=O)c1ccc(NC(C)=O)cc1,i
Cc1ccc(-n2nc3c(c2NC(=O)c2cccc(F)c2)CS(=O)C3)cc1 (configuration not stated),i
CCOc1ccc(N2C(=O)/C(=C\c3ccccc3OC)N=C2c2ccc(OC)c(OC)c2)cc1,39%*
Cc1ccc(-c2nnc3s/c(=C\c4ccc(C)o4)c(=O)n23)cc1,i
NC(=O)CSc1nnc2c(n1)[nH]c1ccccc12,i
CN(C)c1ccc(C(=O)N[C@H]2C[C@@H](c3nc(-c4ccccn4)no3)N(C)C2)cc1,i
Cc1ccc(-c2noc(CCC(=O)Nc3ccc4c(c3)OCO4)n2)cc1,i
CCOc1ccc(C(=O)Nc2nc3ccc4sc(C)nc4c3s2)cc1,i
O=C1C=C(/C=C/c2ccccc2)C[C@H](c2ccccc2)[C@H]1n1nnc([N+](=O)[O-])n1,58%*
CCN1/C(=c2/sc3nc4ccccc4n3c2=O)C=Cc2cc(C)ccc21,i
CC1(C)CC(=O)C2=C(C1)Nc1ccccc1NC2c1cccc(Cl)c1Cl (configuration not stated),i
O=C(NC1CC1)c1ccc2c(c1)N(Cc1ccccc1Cl)C(=O)CS2,i
Fc1ccccc1-c1cnnc(N2CCN(C3CCc4ccccc4C3)CC2)n1 (configuration not stated),i
O=c1c2c(nc(SCc3cccc(F)c3)n1-c1ccc(Cl)cc1)CCS2,i
SMILES,ST2 inh
O=C(O)c1ccc(S(=O)(=O)N2CCCC2)cc1,35%*
O=C(Nc1nc(-c2ccc(Cl)cc2)cs1)c1cccs1,i
O=C1C(NC2CCCCC2)=C(N2CCOCC2)C(=O)c2ccccc21,73%*
CCOC(=O)C1=C(C)Nc2nc(SC)[nH]c(=O)c2C1c1cccc(F)c1 (configuration not stated),i
CC(=O)N1c2ccccc2NC2=C(C(=O)CCC2)C1c1ccc(Cl)c(Cl)c1 (configuration not stated),i
COc1cc(OC)c(C=Nc2cc([N+](=O)[O-])ccc2C)cc1Br,i
COc1ccc(/C=C2\N=C(c3cccc(I)c3)OC2=O)cc1[N+](=O)[O-],i
O=C(O)c1[nH]ncc1CN1CCCC(C(=O)c2ccc(C(F)(F)F)cc2)C1 (configuration not stated),i
C=CCOc1nc2c(c(=O)n(Cc3ccc(Br)cc3)c(=O)n2C)n1C,39%*
Cc1cc(C)c(S(=O)(=O)NCc2ccc(S(N)(=O)=O)cc2)c(C)c1,i
CN(Cc1ncc[nH]1)C(=O)C1CCCN(C2CCN(c3nc4ccccc4o3)CC2)C1 (configuration not stated),i
COc1ccc(OC)c(Nc2cc(C)nc3c(C)c(C)ccc23)c1,37%*
O=C1CCCC2=C1C(c1ccc(F)cc1)c1c(nc(SCc3ccccc3)[nH]c1=O)N2 (configuration not stated),i
Cc1noc([C@@H]2C[C@H](NC(=O)c3ccco3)CN2C)n1,i
CC(=O)c1cccc(NS(=O)(=O)c2cc(Br)cc3c2N(C(=O)C2CC2)CC3)c1,i
Cc1nnc(Sc2cc(C(=O)NCCC(C)C)c3ccccc3n2)s1,i
CN(C)c1ccc(C(=O)N[C@H]2C[C@@H](c3nc(-c4cccnc4)no3)N(C)C2)cc1,58%*
CN(C)c1ccc(C(=O)Nc2nc3ccc4ccccc4c3s2)cc1,i
O=[N+]([O-])c1cccc(-c2noc([C@@H]3C[C@@H](O)CN3Cc3ccc(Cl)cc3)n2)c1,i
NS(=O)(=O)c1ccc2nc(NC(=O)c3ccccc3F)sc2c1,i
Cc1cccc(C)c1NC(=O)c1ccco1,i
c1ccc2c(-c3cc(NC4CCNCC4)nc4[nH]ccc34)n[nH]c2c1,46%*
CCc1ccc(N2C(=O)c3ccccc3NC2c2cccc([N+](=O)[O-])c2)cc1 (configuration not stated),i
Cc1cnccc1C(=O)NCC1CCCN(Cc2ccccn2)C1 (configuration not stated),i
O=C1N/C(=C\c2ccc(Br)cc2)C(=O)N1Cc1ccc(Cl)cc1,i
SMILES,ST2 inh
CC1=C(C(=O)Nc2ccc(F)cc2)C(c2sccc2C)C2=C(CC(C)(C)CC2=O)N1 (configuration not stated),i
COc1ccc(N=c2scc(-c3ccc4c(c3)OCCO4)n2CCO)cc1,32%*
OC1(c2ccccc2)CCN(c2nccc(CCC(F)(F)F)n2)C1 (configuration not stated),i
CC1(c2ccccc2)OC(=O)C(=Cc2ccc(O)cc2)C(=O)O1 (configuration not stated),i
COc1ccccc1Cc1noc(/C=C/c2ccccc2Cl)n1,i
O=[N+]([O-])c1cc(C=Nc2c(-c3ccco3)nc3ccccn23)c(Cl)cc1Cl,44%*
COc1ccc2cc(S(=O)(=O)N3CCN(C)CC3)ccc2c1,i
CCCCCOc1ccc(/C=c2\sc3nc(-c4cccnc4)nn3c2=O)cc1,i
COC(=O)c1ccc(C2C(C(=O)Nc3ccc(C)cc3C)=C(C)Nc3nnnn32)cc1 (configuration not stated),i
COc1ccc(C(Nc2cc(C)ccn2)c2ccc3ccc(C)nc3c2O)cc1OC (configuration not stated),i
COc1cc(C=O)ccc1OCCOc1ccc(Br)cc1Cl,i
Cc1nn(C)c(Cl)c1-c1c(-c2ccccc2)ncn1C1CC=CC1,i
CC(=O)c1ccc(NC(=O)c2cc(C)on2)cc1,i
CC(NC(=O)C(NS(=O)(=O)c1ccc2c(c1)oc(=O)n2C)C(C)C)c1ccccc1 (configuration not stated),i
CCOc1ccc2nc(Nc3nc4c(c(=O)[nH]3)CCC4)nc(C)c2c1,31%*
COc1ccc(/C=C2/C(=O)N(c3ccc(Cl)c(Cl)c3)N=C2C)cc1OC,65%*
CCOc1ccc(NC(=O)COc2ccc(OC)cc2)cc1,i
Cc1ccc(NC2=CC(c3ccccc3)N(c3ccc(C)cc3)C2=O)cc1 (configuration not stated),i
O=c1cc2cc(O)[nH]c(=O)c2c(O)[nH]1,47%*
C=CCn1c(SCC(=O)NCCc2ccccc2)nnc1-c1ccc(Cl)cc1Cl,i
COc1ccc(S(=O)(=O)NN)cc1,i
N#Cc1cc2c(=O)n3ccccc3nc2n(Cc2ccccc2)c1=N,i
COc1ccc(/C=C2\N=C(c3ccc(C)cc3)OC2=O)cc1Br,i
COC(=O)c1ccc(CSc2nc3c(c(=O)n2-c2ccc(C)cc2)SCC3)o1,i
O=[N+]([O-])c1ccc(S(=O)(=O)Nc2ccc(S(=O)(=O)N3CCOCC3)cc2)cc1,i
Cc1ccccc1OCc1nc(C#N)c(NCc2ccc(F)cc2)o1,34%*
